A3G deaminase: APOBEC3G (human) deaminase inhibition; recombinant A3G, ssDNA deamination FAM/TAMRA fluorescence; inhibition, % at 20 µM; actives 0.28% (n = 330,000); AID 493012;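 active means inhibition of at least 40% at 20 µM, with no more than 30% in the related APOBEC3A deaminase screen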;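 further: plate controls were DMSO wells with A3G for no effect and wells lacking A3G enzyme for full effect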
TAG inh: triacylglycerol accumulation inhibition; H9c2 cells, Nile Red lipid (TAG) fluorescence; cells loaded with 200 µM oleic acid; inhibition, % at 12.5 µM; actives 0.66% (n = 230,000); AID 651582;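 active means pattern-corrected inhibition of lipid staining of at least 50% with the nuclear-stain viability signal not falling by more than 50%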;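 further: 0% = DMSO wells and 100% = triacsin C control wells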
A3A deaminase: human APOBEC3A DNA deaminase inhibition; P31941; actives 0.41% (n = 330,000); recombinant A3A, FAM/TAMRA ssDNA deamination fluorescence; AID 493011; inhibition, % at 20 µM;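 active means at least 40% inhibition at 20 µM here, with at most 30% in a related deaminase screen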;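 further: plate controls were A3A with DMSO for no effect and wells lacking A3A enzyme for full effect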
Target sequence (P31941 whole entry, looked up): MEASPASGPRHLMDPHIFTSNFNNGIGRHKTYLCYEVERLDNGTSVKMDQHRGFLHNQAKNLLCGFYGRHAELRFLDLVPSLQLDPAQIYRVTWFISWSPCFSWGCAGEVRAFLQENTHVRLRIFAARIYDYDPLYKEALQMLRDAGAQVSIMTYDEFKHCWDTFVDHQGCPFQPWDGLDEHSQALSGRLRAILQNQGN
NadD inh: NadD (S. aureus) enzyme inhibition. purified NadD enzyme, colorimetric absorbance read-out. inhibition, % at 20 µM. actives 0.78% (n = 360,000); in the data active means inhibition above about 26%
H9c2 protect: modulators protecting cardiomyocytes from myocardial damage; H9c2 cardiomyocytes, H2O2 injury protection, ATPLite, 2 h; protection from H2O2 cell death, % at 20 µM; actives 0.63% (n = 360,000); AID 588492;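 active means compounds giving at least 50% protection of heart cells from peroxide-induced death in the single-dose screen, raw or plate-pattern-corrected value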;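 further: 0% = DMSO wells with peroxide and 100% = DMSO wells without peroxide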
PfG6PD inh: PfG6PD (Plasmodium falciparum) enzyme inhibition; inhibition, % at 20 µM; actives 0.78% (n = 350,000); PfGluPho enzyme, NADPH resazurin-diaphorase fluorescence;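 active means inhibition reaching at least a set limit at 20 µM in the primary screen, cut at about 59% in these data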;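 further: 0% = DMSO wells with substrate and 100% = DMSO wells lacking glucose-6-phosphate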
* = called active by the depositor. Shown are actives, neighbours in structure and some others; about 2.9% of the full set was active somewhere.

Screening Cc1cc(=S)nc(-c2ccccn2)[nH]1 returned A3G deaminase -3, TAG inh -17, A3A deaminase -6, NadD inh -6, H9c2 protect 15 and PfG6PD inh 12.
For NC(=S)n1[nH]c(-c2ccc([N+](=O)[O-])cc2)c(N=Nc2cccc(Cl)c2)c1=O the results were A3G deaminase -5, TAG inh 0, A3A deaminase 0, NadD inh 93*, H9c2 protect -26 and PfG6PD inh -44.
O=C(/C=C\c1cn(-c2ccccc2)nc1-c1ccc2c(c1)OCCO2)N1CCOCC1 was read as A3G deaminase -2, TAG inh 19, A3A deaminase 0, NadD inh -5, H9c2 protect 60* and PfG6PD inh 3.
Screening CCCCSc1nc(C)cc(SCC(=O)N/N=C/c2cccc(OC)c2O)n1 returned A3G deaminase 4, TAG inh 10, A3A deaminase 3, NadD inh 8, H9c2 protect 52* and PfG6PD inh -28.
Screening C[C@@H]1CN([C@H](C)CO)C(=O)CCCn2cc(nn2)CO[C@H]1CN(C)S(=O)(=O)c1ccccc1 returned TAG inh -14, NadD inh -1, H9c2 protect -5 and PfG6PD inh 7.
Screening CC12CCC(C(=O)N(CSC(=S)N/N=C\c3ccccc3O)C1=O)C2(C)C (stereo not drawn) returned A3G deaminase -5, TAG inh -10, A3A deaminase -4, NadD inh 4, H9c2 protect 52* and PfG6PD inh -31.
Screening CCN(CC)S(=O)(=O)c1cc(C)ccc1NC(=S)Nc1cccnc1 returned A3G deaminase -3, TAG inh -15, A3A deaminase 3, NadD inh -2, H9c2 protect -20 and PfG6PD inh 22.
CCc1ccc2cc(F)cc(F)c2n1 was read as NadD inh -9 and H9c2 protect 1.
Screening O=C1C=CC(=O)c2c(O)c(CO)c(CO)c(O)c21 returned TAG inh 35, NadD inh 77*, H9c2 protect -20 and PfG6PD inh 33.
`CCCn1c(NC(=O)c2ccccc2)nc2ccccc21` gave A3G deaminase 6, TAG inh -1, A3A deaminase 2, NadD inh -4, H9c2 protect 52* and PfG6PD inh 22.
For COc1ccc(CC2(CO)CCN(Cc3cccn3-c3ccccn3)CC2)cc1 the results were A3G deaminase -7, TAG inh 3, A3A deaminase 1, NadD inh -2, H9c2 protect -1 and PfG6PD inh -1.
O=C(N/N=C/c1ccccn1)c1cc(-c2ccc(Cl)s2)[nH]n1 was read as A3G deaminase -11, A3A deaminase -3, NadD inh 8, H9c2 protect 59* and PfG6PD inh -10.
For COc1ccccc1-n1c(SC)nc2c(sc(=S)n2-c2ccccc2)c1=O the results were A3G deaminase -7, A3A deaminase -3, NadD inh -6, H9c2 protect -5 and PfG6PD inh -5.
Screening O=C(Nc1ccccc1N1CCOCC1)C1=NN(c2ccccc2)C(=O)CC1 returned A3G deaminase -2, TAG inh -2, A3A deaminase 3, NadD inh -5, H9c2 protect 10 and PfG6PD inh -4.
`Cn1cnnc1SC/C(O)=C(\C#N)c1nc2ccccc2[nH]1` gave A3G deaminase -3, TAG inh 11, A3A deaminase 0, NadD inh -4, H9c2 protect 2 and PfG6PD inh -15.
CNC(=O)CSc1cn(CC(=O)N(C(C)C)C(C)C)c2ccccc12 was read as A3G deaminase 7, TAG inh -3, A3A deaminase -6, NadD inh 0, H9c2 protect 2 and PfG6PD inh 6.
Screening C#CCOCCOCCOCCNc1nc(N2CCN(C(=O)CCCCCCCCCCNC(=O)[C@H]([C@@H](C)CC)n3cc(CCCCN=C(N)N)nn3)CC2)nc(N2CCN(C(=O)CCCCCCCCCCNC(=O)[C@@H]([C@H](C)O)n3cc(C)nn3)CC2)n1 returned A3G deaminase -5, TAG inh -7, A3A deaminase -4, NadD inh 40*, H9c2 protect 3 and PfG6PD inh 52.
Screening O=C(C[C@H]1C[C@H](C(=O)N2CCCCC2)[C@@]2(CCc3ccccc3)c3[nH]c4cc(-c5ccco5)ccc4c3CCN2C1=O)NCc1ccco1 returned A3G deaminase 1, TAG inh 37, A3A deaminase 1, NadD inh 51*, H9c2 protect -6 and PfG6PD inh 24.
`C/C(=N\NC(=O)CN(c1ccccc1)S(C)(=O)=O)c1ccccc1O` gave A3G deaminase -13, TAG inh -2, A3A deaminase 2, NadD inh -4, H9c2 protect 59* and PfG6PD inh -27.
COc1ccc(OC)c(-c2csc(NC(=O)COC(=O)c3ccc(NC(=O)CC#N)cc3)n2)c1 was read as A3G deaminase -5, TAG inh 8, A3A deaminase -1, NadD inh 48*, H9c2 protect 12 and PfG6PD inh -5.
For CCCCn1nnnc1C1(C)CCC(=O)N1Cc1cccc(F)c1 (stereo not drawn) the results were NadD inh 1.
`N#CC1=C2SCC(O)(c3ccccc3)N2C(=O)CC1c1ccccc1F` (stereo not drawn) gave A3G deaminase -4, TAG inh -2, A3A deaminase -3, NadD inh -9, H9c2 protect -7 and PfG6PD inh 11.
Cc1cc(NC(c2ccc(Cl)cc2)c2ccc3cccnc3c2O)no1 (stereo not drawn) was read as A3G deaminase 6, TAG inh -50, A3A deaminase 4, NadD inh 8, H9c2 protect 58* and PfG6PD inh -9.
Screening COc1ccc(S(=O)(=O)N2CCN(C)CC2)cc1C(=O)Nc1ccccc1 returned A3G deaminase -5, TAG inh -6, A3A deaminase -5, NadD inh -7, H9c2 protect -3 and PfG6PD inh -7.
For Cc1c(/C=C/C(=O)c2ccccc2)cnn1C the results were A3G deaminase 0, TAG inh -5, A3A deaminase 4, NadD inh -2, H9c2 protect -6 and PfG6PD inh 9.
Screening ClC(Cl)(Cl)c1nc2ccccc2n2nncc12 returned A3G deaminase 2, A3A deaminase 7, NadD inh 2, H9c2 protect 1 and PfG6PD inh 1.
`Cn1c(NC2CCCCC2)cc(=O)n(C)c1=O` gave A3G deaminase -12, A3A deaminase -7, NadD inh -2, H9c2 protect -3 and PfG6PD inh -6.
`C/C(=N\Nc1ccc2nncn2n1)c1ccccn1` gave A3G deaminase -6, TAG inh 18, A3A deaminase 17, NadD inh 1, H9c2 protect 58* and PfG6PD inh -10.
